Sampled rows, rich in hits. Any-hit rate of the full collection: about 7.5%.
FLuc modulator: inhibits or activates purified firefly luciferase, miR-21 counter-screen; purified FLuc, Km substrates, luminescence inhibition; AID 588342; hit rate 6.9% among 360,000; Potency, µM (titrated, usually from 57.5 µM), without a hit: top-dose activity change, negative = inhibition, most hits filed as inhibitors; P08659;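 also: plate controls were vehicle for no effect and reference inhibitor for full effect; nearly all actives have a fitted effect of over 55% in size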
Target sequence (P08659 whole entry, looked up): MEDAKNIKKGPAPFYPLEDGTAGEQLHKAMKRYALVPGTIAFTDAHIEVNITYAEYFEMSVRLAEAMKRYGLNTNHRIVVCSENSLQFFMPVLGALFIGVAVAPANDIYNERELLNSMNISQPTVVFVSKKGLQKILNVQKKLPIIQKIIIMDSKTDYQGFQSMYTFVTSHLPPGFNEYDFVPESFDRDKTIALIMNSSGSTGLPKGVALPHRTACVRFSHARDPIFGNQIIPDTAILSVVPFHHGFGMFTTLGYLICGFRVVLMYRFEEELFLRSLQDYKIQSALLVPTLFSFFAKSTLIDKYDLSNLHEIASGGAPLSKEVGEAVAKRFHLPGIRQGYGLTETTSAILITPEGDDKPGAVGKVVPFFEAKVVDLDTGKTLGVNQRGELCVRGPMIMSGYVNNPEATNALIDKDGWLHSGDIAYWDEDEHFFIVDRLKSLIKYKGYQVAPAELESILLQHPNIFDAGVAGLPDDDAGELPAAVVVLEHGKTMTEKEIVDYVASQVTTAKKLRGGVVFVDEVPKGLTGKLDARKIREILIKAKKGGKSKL
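Biochemical qHTS of compounds, final roughly 60 µM downward over six points, against 10 nM purified firefly luciferase using Km concentrations of substrates (10 uM D-luciferin, 10 uM ATP) in Tris acetate pH 7.5 buffer; luminescence output.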
KinaseGlo FLuc: Kinase-Glo luciferase inhibition (counter-screen); hit rate 0.28% among 200,000; Q27757; AID 1379; Potency, µM (titrated, usually from 38.3 µM), for the others: at the top dose activity change, negative = inhibition, actives largely listed as inhibitors; Kinase-Glo luciferase, ATP luminescence, 8 min; also: % is scaled to controls: 0 for no effect and ±100 for the full control effect; nearly all actives have a fitted effect of over 60% in size
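Inhibition of Kinase-Glo luciferase light generation was assessed at 10 uM ATP in pH 7.2 imidazole buffer, with luminescence measured after eight minutes at ambient temperature.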
Rab9 promoter act: activators of Rab9 promoter; Potency, µM (top dose mostly 9.22 µM), without a hit: at the top dose activation, negative = inhibition, usual class: activators; Huh7 Rab9 promoter-luciferase reporter, luminescence, 24 h; hit rate 2.8% among 320,000; also: % of control where 0% means no effect; nearly all actives have a fitted effect of over 60% in size
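Quantitative HTS format; Huh7 Rab9-luciferase reporter cells (1500/well) receive compound 2 h post-plating, incubate 24 h at 37 °C, then get luciferase reagent for 10 min before luminescence reading.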
NPC1 promoter act: activators of NPC1 promoter; Huh7 NPC1 promoter luciferase reporter, 24 h; Potency, µM (top dose mostly 9.22 µM), for the others: top-dose activation, most hits filed as activators; hit rate 2.4% among 320,000; AID 485313; also: % of control where 0% means no effect; nearly all actives have a fitted effect of over 60% in size
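Luminescence read-out of NPC1 promoter-driven luciferase in stably transfected Huh7 cells; compounds delivered in DMSO and left 24 h at 37C, 5% CO2, qHTS titration format.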
SMN2 splice enh: increases expression of the SMN2 splice variant; HEK293 SMN2-luciferase splicing reporter, luminescence, 30-36 h; Potency, µM (doses to about 46.1 µM), without a hit: at the highest dose activity change, positive = activation, actives largely listed as activators; hit rate 2.8% among 210,000; also: % of control where 0% means no effect; nearly all actives have a fitted effect of over 55% in size
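qHTS luciferase splicing reporter: luminescence rises when SMN2 exon 7 is included in transfected HEK293 cells. Compound exposure lasted 30-36 h at 37C, with 4.5 mM final sodium butyrate as control, followed by a ONE-Glo read.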
ELG1 genotox: genotoxicity induction in ELG1-luciferase HEK293T cells; HEK293T ELG1-luciferase reporter, luminescence, 16 h; Potency, µM (highest dose often 46 µM), for the others: at the highest dose activity change, positive = activation, hits mostly activators; hit rate 1.3% among 330,000; also: % of control where 0% means no effect; nearly all actives have a fitted effect of over 60% in size
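16 hr compound incubation (37 °C, 5% CO2) of HEK293T cells carrying luciferase-tagged ELG1; luciferase then measured by ONE-Glo luminescence after 30 min at RT.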
An asterisk follows results filed as active; u = inconclusive; x = not tested or not shown; [ ] = dose if it differs, or a comment. Calls follow the shape of the dose curve; as a rule, active = well fitted curve in the direction sought with a large enough effect; inconclusive = small, poorly fitted or top-dose-only effect, or another doubt; inactive = no such curve, though single readings can be large; an effect the other way counts as inactive or inconclusive. Potency is read from the fitted curve at half-maximal effect.

SMILES	FLuc modulator	KinaseGlo FLuc	Rab9 promoter act	NPC1 promoter act	SMN2 splice enh	ELG1 genotox
COc1cc(-c2nc(SCC(=O)Nc3ccc4c(c3)OCO4)c(-c3ccccc3)[nH]2)cc(OC)c1OC	8.5µM*	x	x	x	u	x
CC1CCN(C(=O)c2cc3c(ccc4ccccc43)o2)CC1	0.76µM*	x	0.28µM*	0.45µM*	x	1µM*
Cc1c(C(=O)NCC2CCCO2)oc2ccc3c(c12)C(=O)CC(C)(C)O3 (stereo not given)	2.7µM*	-1%	2.5µM*	u	x	u
Cc1ccc2c(c1)sc1nc(-c3cc4ccccc4oc3=O)cn12	0.43µM*	x	x	x	-12%	x
Cc1ccc(NC(=O)COc2cccc(C)c2C)cc1S(=O)(=O)N1CCCCCC1	2%	x	-5%	-1%	x	u
O=C(Cc1ccc(Cl)c(Cl)c1)N/N=C/c1cccnc1	0%	x	-2%	0%	x	-1%
Cn1c(C2CCCCC2)nc2cc(N)ccc21	-20%	x	-1%	0%	x	2%
N/C(=N\OC(=O)CCCc1ccccc1)c1ccccn1	2.1µM*	-12%	0%	5%	26%	2%
COc1ccc(C(=O)Nc2nnc(SCC(=O)NCc3ccco3)s2)c(OC)c1	0.67µM*	x	0.32µM*	0.28µM*	x	0.52µM*
O=C(CCS(=O)(=O)c1ccccc1)Nc1ccc(-c2nc3ccccc3s2)c(O)c1	3%	-3%	1.3µM*	u	2.5µM*	14%
CC1CCc2c(sc3ncnc(NS(=O)(=O)c4cccs4)c23)C1 (stereo not given)	15µM*	-1%	2%	-3%	5%	0%
COc1ccc(NC(=O)c2ccco2)cc1NC(=O)c1c(OC)cccc1OC	15µM*	x	5%	0%	3%	1%
CCOc1cc(/C=N/O)cc(Br)c1OCC	1%	1%	1%	-6%	-40%	-1%
O=C1CC(Cc2ccccc2)C(=O)N1c1ncccn1 (stereo not given)	15µM*	-2%	u	2.2µM*	x	15µM*
CCc1ccc(C(=O)NNC(=O)c2cccc(N3C(=O)CCC3=O)c2)cc1	11µM*	x	-2%	-2%	x	4%
CC(C)(C)c1cc(C(=O)N/N=C/c2ccc(-c3ccccc3[N+](=O)[O-])o2)n[nH]1	21µM*	x	9%	18%	x	-3%
Cc1ccc2[nH]cc(CCNC(=O)c3ccc4c(c3)OCO4)c2c1	u	x	-3%	11%	x	-6%
C/C(=N/Nc1ccccc1[N+](=O)[O-])c1ccc(C)c([N+](=O)[O-])c1	-1%	x	u	3.2µM*	x	9%
CC(=O)[C@H]1CC[C@H]2[C@@H]3C=CC4=CC(=O)CC[C@@]4(C)[C@H]3CC[C@]12C	x	-4%[17.1 µM]	x	x	-10%[20.6 µM]	x
COc1ccc(C(=O)Nc2ccc(NC(=O)c3cccs3)cc2)cc1OC	0%	x	x	x	-3%	x
CCOC(=O)CNc1nc(Cl)nc(Nc2ccc(C)cc2)n1	2%	x	3%	3%	x	-2%
COc1cccc(OCc2cc(C(=O)N3CCCC3c3ccccn3)no2)c1 (stereo not given)	15µM*	x	2.8µM*	2.2µM*	x	u
O=C(O)c1cccc(CN2C(=O)SC(Nc3cccc4ccccc34)C2=O)c1 (stereo not given)	u	-2%	-2%	-4%	x	3%
COc1ccc2c(c1)c(=O)oc1c(C)c(OCc3ccc(C(=O)O)cc3)ccc12	24µM*	x	7%	-5%	x	3%
N=C1S/C(=C\c2ccco2)C(=O)N1c1nccs1	11µM*	-8%	u	u	-36%	u
SMILES	FLuc modulator	KinaseGlo FLuc	Rab9 promoter act	NPC1 promoter act	SMN2 splice enh	ELG1 genotox
O=c1oc(Nc2ccc(F)cc2)nc2ccccc12	13µM*	-8%	2.5µM*	2.2µM*	0%	u
CCCCOC(=O)c1ccc(NC(=O)c2ccccc2OC)cc1	u	-7%	1%	-3%	-44%	0%
COC(=O)C1=C(C)N(Cc2ccccc2)C(=S)N[C@H]1CCc1ccccc1	5%	x	-2%	-2%	x	x
Oc1ccc(/C=N/Nc2ncc(Cl)cc2Cl)cc1	u	x	13%	15%	x	u
CC(=O)c1[nH]c(C)c(C(=O)NCc2ccc(Cl)cc2)c1C	-9%	x	x	x	x	x
COc1cccc(C(=O)Nc2cccc(OC(C)=O)c2)c1	u	-27%	u	u	11µM*	6%
COc1ccc(-c2csc(Nc3ccc(C)cn3)n2)cc1OC	17µM*	5%	u	4%	-19%	-1%
C(=N\N=C\c1cccs1)/c1cccs1	2.1µM*	-17%	2µM*	u	u	6%
CCOC(=O)CC(=O)CSc1ncnc2c1cnn2-c1ccccc1	24µM*	-2%	u	u	9%	u
COc1ccccc1NS(=O)(=O)c1cccc(C(=O)N/N=C(\C)c2ccc3c(c2)OCCO3)c1	15µM*	-3%	1%	-1%	-9%	0%
COc1ccccc1NC(=O)C1=C(C)Nc2nc(SCc3ccccc3Cl)nn2C1c1cccnc1 (stereo not given)	2%	x	x	x	8%	x
Cc1nc(NC(=O)CCc2ccccc2)sc1C	17µM*	x	26%	27%	x	u
Cc1ccc(-c2cc(-c3nnc(SCC(=O)NCC(C)C)n3N)c3ccccc3n2)cc1	17µM*	-6%	4%	23%	4%	1%
CC1=NN(C(N)=S)C(=O)C1N=Nc1ccc(Br)cc1 (stereo not given)	6µM*	x	3.5µM*	2.2µM*	x	9.2µM*
CCOC(=O)C1CCCN(C(=O)c2cc(Nc3ccc(OC)c(OC)c3)nc3ccccc23)C1 (stereo not given)	11µM*	-4%	5%	-1%	0%	-6%
CC(C)c1ccc(-c2nc3ccccc3s2)cc1	0.076µM*	x	-37%	-18%	x	-9%
CN(C)S(=O)(=O)c1ccc(-c2csc(N/N=C/c3ccco3)n2)cc1	-57%	x	-34%	-31%	x	-17%
COc1cc(C(=O)NCCOc2ccccc2C)c(Br)c(OC)c1OC	4%	-3%	3%	1%	-6%	-1%
COc1cccc(N2CC(NC(=O)COc3ccc4ccccc4c3)CC2=O)c1 (stereo not given)	1%	x	x	x	x	x
O=C(c1ccccc1)N1CCN(CC(O)COc2cccc3ccccc23)CC1 (stereo not given)	1%	x	4%	3%	x	0%
O=C(CCN1C(=O)/C(=C/c2cccs2)SC1=S)Nc1ccc(O)cc1	3%	x	-1%	0%	x	5%
CCOc1ccc(NC(=O)CSc2cc(C)c3ccccc3n2)cc1	-13%	x	x	x	x	x
N/C(=N\OC(=O)COc1ccccc1)c1ccc(Cl)cc1	u	2%	0%	0%	21%	u
Nn1c(SCC(=O)Nc2nnc(-c3ccccc3)o2)nnc1C1CC1	8.5µM*	x	-2%	11%	x	-1%
CC1(C)Oc2ccc(NC(=O)C3COc4ccccc4O3)cc2O1 (stereo not given)	1.9µM*	-22%	0.5µM*	1.6µM*	-23%	u
O=C(CSc1nc(-c2ccccc2)[nH]c1-c1ccccc1)Nc1ccc2c(c1)OCO2	-14%	x	x	x	24%	x
Cc1nnc(NC(=O)c2oc3ccccc3c2C)s1	3µM*	x	4µM*	4.5µM*	x	18µM*

Bioassay records (PubChem)
